# A selection: hits, their analogues and other compounds. The true share with any hit is near 2.2%.
# NTR1 agonist = NTR1 (human) agonism; P30989; NTR1-U2OS beta-arrestin-GFP spot imaging, agonist mode; activation, % at 20 µM; 0.17% of 330,000 active; AID 493036;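 active = activation at or above 40% of the spot to cytoplasm intensity ratio, with at least 20 cells analyzed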;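 note: 0% = DMSO without peptide and 100% = 100 nM NTR1 peptide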
# CHO-K1 Ca PAM = nonselective activator or artifact in parental CHO-K1 calcium assay; 0.02% of 360,000 active; activation, % at 3 µM; AID 602247; ATP EC20, Fluo-8 calcium fluorescence; 0% at ATP EC20, 100% at ATP max;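 active = activation above the run cutoff, the mean activation of all test compounds plus 3 SD, cut at about 40% in these data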;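 note: peak over basal fluorescence ratio in a 140 s read after ATP addition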
# M1 ag parental = nonselective activator or artifact in parental CHO-K1 cells; AID 602248; activation, % at 3 µM; 0.48% of 360,000 active; Fluo-8 calcium fluorescence; scaled to maximal ATP response, vehicle zero; in the data active = activation above about 15%;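 note: untransfected CHO-K1 host cells lacking M1 receptor as counterscreen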
# TMEM16A inh = inhibitors of mouse TMEM16A calcium-activated chloride channel. 1.2% of 310,000 active. AID 588511. HEK293 TMEM16A/YFP iodide influx fluorescence, ionomycin. normalized B-score (activity score, 25-100; higher = stronger inhibition) at 10 µM;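 active = ratio plate-corrected score three or more library SD toward inhibition, starting fluorescence score within five deviations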;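 note: score derived from kinetic fluorescence span divided by baseline fluorescence per well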
# CHO-K1 Ca antag = M1 antagonist counterscreen hit in parental CHO-K1 cells; ATP-induced calcium, Fluo-8 fluorescence; inhibition, % at 3 µM; 0.6% of 360,000 active;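 active = inhibition above a per-plate cutoff, the plate's mean sample inhibition plus 3 SD, cut at about 24% in these data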;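 note: 0% = DMSO plus EC80 ATP and 100% = DMSO alone without ATP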
# TMEM16A act = mouse TMEM16A channel activation, primary screen | B-score at 10 µM | AID 623877 | 0.3% of 340,000 active | Q8BHY3 | HEK293 TMEM16A/YFP-H148Q/I152L, iodide quench fluorescence; hits give low values;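 active = fluorescence-ratio B-score plate-corrected deviation score at least 3 library SD below zero, with starting fluorescence score within 5 deviations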;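 note: channel opened by trigger with iodide after compound preincubation; score built on the fluorescence ratio of max minus min over baseline; more negative score means more quench and so TMEM16A activation or potentiation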
# TMEM16A reconf = TMEM16A (mouse) chloride channel inhibition, re-confirmation; shares compounds with TMEM16A inh; HEK293 TMEM16A/YFP-H148Q, iodide quench fluorescence; ionomycin added to raise cell calcium; inhibition, % at 10 µM; 39% of 2,300 active;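 active = mean duplicate percent inhibition, scaled so buffer wells are 0 and the reference blocker 100, over three buffer SD above buffer mean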
# HEK293 Ca mobil = alters calcium mobilization in TMEM16A HEK293 cells, counter-screen | shares compounds with TMEM16A inh | TMEM16A/YFP HEK293, Fluo4 calcium mobilization | calcium response (% of ionomycin), % at 10 µM | 2% of 2,300 active | AID 652231;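 active = duplicate-averaged calcium signal over 20% of the ionomycin maximum, relative to buffer baseline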;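 note: each well's signal is peak minus trough fluorescence divided by its pre-addition baseline; 0% = buffer wells and 100% = ionomycin wells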
# YFP-HEK293 quench = counter-screen for TMEM16A inhibitors: effect in parental YFP-HEK293 cells; shares compounds with TMEM16A inh; YFP ratio F(max-min)/F0 at 10 µM; iodide YFP quench, ionomycin; 2,300 tested, under 10 active;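 active = yellow fluorescent protein signal ratio exceeding the buffer control mean by over 5 SD of those controls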;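 note: ratio is mean of duplicate wells from kinetic YFP trace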
# ClC-1 inh = rat ClC-1 inhibition, TMEM16A specificity screen. shares compounds with TMEM16A inh. CHO ClC-1-YFP, iodide influx fluorescence quench; iodide control reads 0, buffer control 100. ratio percent, % at 10 µM. 2,300 tested, under 10 active. AID 652236;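 active = duplicate-mean ratio percent above the mean of iodide-only control wells, which defines zero, plus 5 of their SD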;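 note: higher percent means stronger block of ClC-1 iodide influx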
# An asterisk follows results filed as active; i = inactive; x = not tested or not shown.
SMILES,NTR1 agonist,CHO-K1 Ca PAM,M1 ag parental,TMEM16A inh,CHO-K1 Ca antag,TMEM16A act,TMEM16A reconf,HEK293 Ca mobil,YFP-HEK293 quench,ClC-1 inh
COc1cc(Cl)c(C)cc1NC(=O)COc1ccc(C)nc1[N+](=O)[O-],2,7,0,x,-1,i,x,x,x,x
CCc1nc2sc3ccccc3c(=O)c2c(=O)n1CCOC,2,4,0,25*,1,i,i,i,-1.1,-12
Cn1c(NCCc2ccncc2)nc2cc(-c3ccccc3)sc2c1=O,x,19,2,x,-18,x,x,x,x,x
CCOc1ccc(S(=O)(=O)N2c3ccccc3CC2C)cc1 (stereo not given),5,18,1,100*,-4,i,i,i,-1.1,-8
CCC(C)(C)n1nnnc1CN(Cc1ccc(Cl)cc1)Cc1ccco1,2,11,0,25*,-11,i,22%*,i,-1.1,-16
O=C(/C=C/c1ccccc1Cl)OCC(=O)c1ccc[nH]1,0,-11,2,x,1,i,x,x,x,x
COc1ccccc1N1CCN(C(=O)CSc2nnc3n2C(C)(C)Cc2ccccc2-3)CC1,3,8,13,25*,3,i,i,i,-1.1,-4
O=C(O)COc1ccccc1/C=C1\SC(=S)N(NC(=O)c2ccccc2O)C1=O,0,7,3,i,-9,i,i,i,-0.85,19
Cc1cccc(C(=O)NC2CCN(S(=O)(=O)c3ccc(F)cc3)CC2)c1,1,4,5,i,10,i,x,x,x,x
Cc1nn(C)c(Nc2ccc(Br)cc2)c1Br,1,0,11,100*,11,i,i,i,-0.98,-25
Fc1ccc(N2CCN(C(=S)NCc3ccco3)CC2)cc1,1,9,2,i,-6,i,x,x,x,x
O=c1[nH][nH]c2c1[C@H](c1ccc(F)cc1)O[C@H](CCc1ccccc1)C2,x,-8,0,x,6,x,x,x,x,x
COc1ccc(C2=CC(=O)C[C@H](c3ccc(Cl)cc3)C2)cn1,6,18,-1,x,-20,i,x,x,x,x
COc1cc(C(=O)N2CCCCC2c2cc(C(=O)NCc3cccnc3)no2)cc(OC)c1C (stereo not given),x,16,4,x,-7,x,x,x,x,x
COc1ccc(CN2CC(C(=O)NCc3ccccn3)CC2=O)cc1 (stereo not given),0,14,0,100*,-4,i,i,i,-1.1,-20
COc1cc(C(=O)Nc2ccc(Oc3ncnc4sc(-c5ccccc5)cc34)cc2)cc(OC)c1OC,1,-6,0,i,-3,i,x,x,x,x
Cc1ccc(SCCNS(=O)(=O)c2ccc3c(c2)OCCO3)cc1,-2,1,1,25*,-13,i,i,i,-1.1,-9
COC(=O)[C@]12CCCCC=C1N(Cc1ccco1)C(=O)[C@H](CC(=O)NCCC(C)C)C2,x,22,1,x,-19,x,x,x,x,x
CCN(CC)S(=O)(=O)c1ccc(C(=O)Nc2ccc(Cc3ccncc3)cc2)cc1,4,-21,15*,100*,16,i,28%*,i,-1.1,-21
CC(=O)Nc1ccc(OC(F)(F)C(F)F)c(NC(C)=O)c1,2,-4,1,i,-7,i,x,x,x,x
CC(C)(C)S(=O)N1Cc2ccc(CO)cc2[C@@H]1CCO (stereo not given in full),x,-4,0,x,3,x,x,x,x,x
COc1cc2c(cc1NC(=O)c1cc(-c3ccncc3)nc3ccc(C)cc13)oc1ccccc12,6,1,0,25*,-25,i,i,i,-1.2,-6
Cc1ccc(N(C)S(=O)(=O)c2cc(-c3cnc(C4CC4)o3)ccc2C)cc1,38,-6,0,100*,6,i,20%*,i,-1.4,-9
COC(=O)CCCC[C@@H]1O[C@H](CCc2ccccc2)CC2=C1C(=O)OC(C)(C)O2,x,5,4,x,-2,x,x,x,x,x
N#C/C(=C\c1ccc(-c2ccccc2[N+](=O)[O-])o1)C(N)=O,3,10,0,i,-3,i,x,x,x,x
SMILES,NTR1 agonist,CHO-K1 Ca PAM,M1 ag parental,TMEM16A inh,CHO-K1 Ca antag,TMEM16A act,TMEM16A reconf,HEK293 Ca mobil,YFP-HEK293 quench,ClC-1 inh
Cc1[nH]c(N=Nc2ccccc2)nc1N=Nc1ccccc1,3,-5,2,100*,-1,i,i,i,-1,-8
Cc1ccccc1-n1c(=O)c(C#N)cc2c(=O)n3ccccc3nc21,1,13,0,100*,-11,i,i,i,-0.93,-4
CSc1nc2ccc(NS(=O)(=O)c3ccc4c(c3)OCCO4)cc2s1,1,5,4,100*,7,i,18%*,i,-0.93,-16
COc1ccc(OCCCC(=O)OCC(=O)Nc2sccc2C(N)=O)cc1,1,-23,14,i,12,i,x,x,x,x
CCOC(=O)c1cc2cc(F)ccc2nc1C,0,-3,0,i,19,i,x,x,x,x
CC(C)(C)c1ccc(SC2=C[C@@]3(O)CC[C@@H](O)[C@@](Sc4ccc(C(C)(C)C)cc4)(C2=O)[C@H]3O)cc1,x,2,5,x,-3,x,x,x,x,x
Cc1cccc(NC(=O)/C(C#N)=C\c2cccnc2)c1,2,-15,0,25*,14,i,28%*,i,-0.98,-12
CC1CCCC(NC(=O)c2cccc(S(=O)(=O)N3CCOCC3)c2)C1C (stereo not given),x,-11,0,x,7,x,x,x,x,x
O=C(NCc1ccccc1)c1cc2nc(C3CC3)cc(C(F)(F)F)n2n1,1,9,0,100*,6,i,i,i,-1.2,-14
O=C(c1ccccc1)c1ccc(OCC(O)CN2CCN(Cc3ccccc3)CC2)cc1 (stereo not given),1,9,4,100*,9,i,i,i,-1.1,-10
N#CCc1ccc(NS(=O)(=O)c2ccc(C3CCCCC3)cc2)cc1,x,16,10,25*,3,i,34%*,i,-0.91,-10
